# Source: PubChem (The Scripps Research Institute Molecular Screening Center)
# Rows were chosen to be rich in hits. Some 1.3% of all compounds tested hit in one or more screens of this group.
# GALR2 ag: GALR2 (human) receptor agonism; O43603; GALR2-expressing cells, agonist activation read-out; activation, % (no concentration beside the values); 140,000 compounds, 0.48% hits; AID 803; in the data active = activation above about 5%, passing the limit was not always enough
# S1P4 antagonist: human S1P4 receptor antagonism; O95977; S1P4-expressing cells, antagonist mode, reporter read-out; inhibition, % at 4.98 µM; 220,000 compounds, 0.26% hits; AID 1510; in the data active = inhibition above about 29%
# S1P3 antag: S1P3 (human) receptor antagonism | inhibition, % at 4.98 µM | 170,000 compounds, 0.27% hits | Q99500 | CHO S1P3 NFAT-BLA reporter, FRET fluorescence, antagonist mode | AID 485;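 active = inhibition above the plate cutoff, the mean inhibition of test wells on that plate plus 3 SD, cut at about 28% in these data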;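 also: cells challenged with S1P at its EC80 of 0.8 µM; blue over green emission ratio from cleaved BLA substrate after 4 h stimulation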
# Target sequence (Q99500 whole entry, looked up): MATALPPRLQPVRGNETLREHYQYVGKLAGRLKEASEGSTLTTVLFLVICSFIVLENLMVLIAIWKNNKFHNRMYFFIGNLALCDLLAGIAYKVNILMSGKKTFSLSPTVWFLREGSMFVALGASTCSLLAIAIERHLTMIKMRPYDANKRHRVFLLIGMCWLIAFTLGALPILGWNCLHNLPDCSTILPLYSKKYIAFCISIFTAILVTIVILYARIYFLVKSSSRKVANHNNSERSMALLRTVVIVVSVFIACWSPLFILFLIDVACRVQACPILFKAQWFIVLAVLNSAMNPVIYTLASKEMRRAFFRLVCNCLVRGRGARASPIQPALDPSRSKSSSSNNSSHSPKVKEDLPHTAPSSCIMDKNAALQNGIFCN
# S1P4 agonist: activates the human S1P4 receptor. O95977. S1P4-expressing cell line, agonist reporter assay. activation, % at 4.98 µM. 220,000 compounds, 0.35% hits; in the data active = activation above about 11%
# GALR2 antag: blocks the human galanin receptor 2 | inhibition, % at 4 µM | AID 828 | GALR2-expressing cells, antagonist mode | O43603 | 140,000 compounds, 0.39% hits;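 also: cells stimulated with galanin 1-16 at roughly its EC80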
# GALR2 ant conf: GALR2 (human) antagonism confirmed. shares compounds with GALR2 antag. inhibition, % at 4 µM. 480 compounds, 60% hits. GALR2-expressing cells, antagonist mode, inhibition;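 also: cells stimulated with galanin at about its EC80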
# BLA inh counter: inhibits beta-lactamase reporter in GALR2 antagonist counterscreen. shares compounds with GALR2 antag. CHO NFAT-BLA reporter, beta-lactamase FRET, thapsigargin-stimulated. inhibition, % at 4.2 µM. 480 compounds, 36% hits. AID 867;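 active = inhibition above the mean inhibition across tested compounds plus 3 SD, cut at about 27% in these data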
# Numbers stand for hits; 0 = inactive; - = no result shown. Rule as the data show it, unless noted: active = inhibition above about 27%; inactive = the rest.
SMILES,GALR2 ag,S1P4 antagonist,S1P3 antag,S1P4 agonist,GALR2 antag,GALR2 ant conf,BLA inh counter
O=c1[nH]n(-c2cccc3cccnc23)c(=O)c2ccccc12,0,0,0,0,0,-,-
CCOc1ccc(S(=O)(=O)NCc2ccncc2)cc1,0,0,-,0,34,53,0
COC(=O)C1=C(C)N(C)C(C)=C(C(=O)OC)C1c1ccsc1,0,0,0,0,0,-,-
COc1ccc(C(=O)c2cc([N+](=O)[O-])ccc2N2CCOCC2)cc1,0,0,0,0,34,28,49
CCOC(=O)COc1ccc(S(=O)(=O)NCc2ccncc2)cc1,0,0,0,0,33,33,0
COc1ccc(C(=O)N2CCOC2CNC(=O)C(=O)NCc2ccc3c(c2)OCO3)cc1 (stereo not drawn),-,0,0,0,-,-,-
COc1ccc(COc2ccsc2C(=O)Nc2ccc(Cl)cc2)cc1,0,0,-,0,52,0,0
Cc1sc2ncnc(NCc3ccccc3)c2c1C,0,0,-,0,29,0,0
Cc1[nH]c2ccccc2c1/C=N/NC(=O)c1cc(-c2cccs2)[nH]n1,0,0,0,0,28,0,0
CC1CCCCC1NC(=O)COC(=O)c1c2c(nc3ccccc13)/C(=C/c1ccco1)CC2 (stereo not drawn),0,0,0,0,60,37,48
O=C(C1=NN(c2ccccc2)C2C(=O)N(c3ccccc3Cl)C(=O)C12)c1ccccc1 (stereo not drawn),0,0,0,0,29,0,42
S=C(NCc1ccco1)NCC(c1ccco1)N1CCCCC1 (stereo not drawn),-,0,0,0,-,-,-
Cn1c(-c2c(N)n(CCc3ccccc3)c3nc4ccccc4nc23)nc2ccccc21,0,0,-,0,36,45,54
COCCN(CCOC)c1ncnc2c1cnn2-c1ccc(Cl)cc1,0,0,-,0,0,-,-
Cc1ccc(NC(=O)C(=O)NCCOc2ccccc2Cl)cc1,0,0,0,0,0,-,-
CC(C)CNC(=O)COC(=O)c1c2c(nc3ccccc13)/C(=C/c1cccs1)CC2,0,0,0,0,31,38,44
Cc1nc2ccc(NS(=O)(=O)c3ccc4c(c3)OCCO4)cc2s1,0,0,-,0,34,0,0
Cc1cc(C)n(-c2ccc(S(N)(=O)=O)cc2[N+](=O)[O-])n1,-,0,0,0,-,-,-
Nc1nc(F)cc(N2CCCCCC2)n1,-,0,0,0,-,-,-
COc1ccc(/C=N/NC(=O)C(N)=O)c(OC)c1OC,0,0,0,0,27,0,0
CC1CCN(C(=O)C2CCN(C(=O)c3cc4sccc4n3Cc3ccc(F)cc3)CC2)CC1,0,0,0,0,0,-,-
CC(=O)c1ccc(NC(=O)c2cc3nc4c(c(C(F)(F)F)n3n2)CCCC4)cc1,0,0,-,0,31,0,0
Cc1ccc(Nc2nc(-c3c(C)nc4ccccn34)cs2)cc1,0,0,-,0,34,40,59
Cc1sc2ncnc(Nc3ccccc3)c2c1C,0,0,-,0,0,-,-
COCCCn1c(=N)c(C(=O)NCC2CCCO2)cc2c(=O)n3cccc(C)c3nc21 (stereo not drawn),0,0,0,0,0,-,-
SMILES,GALR2 ag,S1P4 antagonist,S1P3 antag,S1P4 agonist,GALR2 antag,GALR2 ant conf,BLA inh counter
CC(=O)Nc1ccc(NC(=O)COC(=O)c2c3c(nc4ccccc24)CCN(Cc2ccccc2)C3)cc1,0,0,0,0,0,-,-
COc1ccc(CNCC(O)COc2ccc(C)cc2[N+](=O)[O-])cc1 (stereo not drawn),-,0,0,0,-,-,-
CS(=O)(=O)c1nc(-c2ccco2)cc(C(F)(F)F)n1,0,0,-,0,27,53,44
Cc1ccc(NC(=O)/C=C/c2ccco2)nc1,0,0,0,0,34,0,48
CCC1=Nc2cc(C(=O)NCc3ccco3)ccc2Sc2ccc(C)cc21,0,0,0,0,31,0,0
CSc1ncccc1C(=O)Nc1nc2c(C)cccc2s1,0,0,0,0,29,28,0
Cc1ccc(NC(=O)c2ccccc2)cc1,0,0,-,0,0,-,-
Cc1ccc(S(=O)(=O)NCc2ccncc2)cc1,0,0,0,0,31,39,0
Cc1[nH]c2ccccc2c1-c1nc2ccccc2[nH]1,0,0,0,0,42,49,0
CC(=O)Nc1ccccc1OCC(=O)N(Cc1ccccc1)C(C)C,0,0,0,0,0,-,-
O=C(Cc1ccc(-n2c(=O)[nH]c3ccsc3c2=O)cc1)NCc1cccnc1,0,0,0,0,0,-,-
COc1ccccc1/C=C/C=N/NC(=O)CCn1cnc2ccccc21,-,0,0,0,-,-,-
